Screening results: PubChem BioAssay, National Center for Advancing Translational Sciences (NCATS)
A selection: hits, their analogues and other compounds. The true share with any hit is near 11%.
VDR inh: blocks the human vitamin D receptor. P11473. VDR-SRC2-3 peptide fluorescence polarization, 2 h. Potency, µM, actives largely listed as inhibitors. actives 0.93% (n = 400,000). AID 504847
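Compounds are added to VDR with labelled SRC2-3 coactivator peptide and held 2 h at room temperature. Inhibition of the VDR–peptide interaction is then read as a change in fluorescence polarization.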
JMJD2A Tudor inh: blocks the human JMJD2A Tudor domain | AID 504339 | O75164 | actives 4.4% (n = 390,000) | AlphaScreen JMJD2A-Tudor / H3K4me3 peptide binding | Potency, µM (titrated, usually from 114 µM), hits mostly inhibitors; note: nearly all actives have a fitted effect of over 50% in size
BAZ2B inh: blocks human BAZ2B | AlphaScreen BAZ2B-H3K14Ac peptide displacement | Q9UIF8 | AID 504333 | Potency, µM (series often up to 114 µM), most hits filed as inhibitors | actives 4.4% (n = 360,000); note: nearly all actives have a fitted effect of over 60% in size
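Compounds, titrated to a top concentration of 110 uM, were incubated 30 min at room temperature with preformed BAZ2B/acetyl-K14 H3 peptide complex (50 nM each). Proximity signal was measured by AlphaScreen after 20 min with beads.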
HP1b chromo inh: HP1-beta chromodomain-methylated histone interaction inhibition; AID 540317; AlphaScreen HP1-beta / biotin-H3K9me3 peptide binding; P83916; actives 0.56% (n = 390,000); Potency, µM (series often up to 114 µM), actives largely listed as inhibitors; note: nearly all actives have a fitted effect of over 70% in size
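AlphaScreen: HP1-beta (50 nM) preformed 30 min with biotin-H3(1-18)K9me3 peptide (50 nM) in PBS pH 7.4, 0.01% Tween-20. Compound added for 30 min at RT, then streptavidin donor/nickel chelate acceptor beads (10 ug/mL) for 30 min.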
G9a block: blocks human histone lysine methyltransferase G9a | Potency, µM (highest dose often 102 µM), most hits filed as inhibitors | actives 8.8% (n = 350,000) | G9a H3K9 monomethylation, AlphaScreen, 2 h | Q96KQ7; note: nearly all actives have a fitted effect of over 75% in size
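Using a bead-based AlphaScreen, monomethylated H3K9 product from 2 h room-temperature reactions (G9a 20 nM, peptide 500 nM, SAM 20 uM) was detected with 0.5 ug/mL rabbit anti-H3K9me1 antibody.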
PLK1 PBD inh: inhibitors of human PLK1 polo-box domain binding. P53350. Plk1 PBD binding of FITC phosphopeptide, fluorescence polarization. Potency, µM, most hits filed as inhibitors. actives 2.8% (n = 360,000); note: series mostly up to about 57 µM; nearly all actives have a fitted effect of over 65% in size
Numbers stand for hits; 0 = inactive; ? = inconclusive; - = not tested or not shown; [ ] = remark or other dose. Calls come from the whole dose curve; as a rule, active = well fitted curve in the direction sought with a large enough effect; inconclusive = small, poorly fitted or top-dose-only effect, or another doubt; inactive = no such curve, though single readings can be large; an effect the other way counts as inactive or inconclusive.

SMILES | VDR inh | JMJD2A Tudor inh | BAZ2B inh | HP1b chromo inh | G9a block | PLK1 PBD inh
COc1ccc(N2CCN(C(=O)CC34CC5CC(CC(C5)C3)C4)CC2)c([N+](=O)[O-])c1 | 0 | 28µM | 35µM | ? | ? | 0
CC(=O)Nc1cc(-c2cccc(F)c2)cn2c(-c3ccc(F)c(Cl)c3)cnc12 | - | - | - | - | - | 0
CCn1c(=O)c(C(=O)CN(C)CC(=O)Nc2ccccc2Br)c(N)n(Cc2ccccc2)c1=O | 0 | 0 | 0 | 0 | ? | 0
Cc1c(C(=O)NCCN2CCCC(O)C2)oc2c(F)cccc12 (stereo not drawn) | 0 | 0 | 0 | 0 | 0 | 0
COC(=O)CN1C(=S)N(C)C(=O)/C1=C/c1cccs1 | 0 | 0 | 0 | 0 | 0 | 0
O=C(NC(=S)Nc1cccc2cc(O)ccc12)c1ccccc1Br | 0 | ? | ? | 0 | 31.6µM | 0
Cc1cccc(C)c1OCCCCn1c(C2CC(=O)N(c3ccc(F)cc3)C2)nc2ccccc21 (stereo not drawn) | 0 | ? | 0 | 0 | 14µM | -
C=CCn1c(-c2ccccc2[N+](=O)[O-])n[nH]c1=S | 0 | 0 | ? | 0 | 16µM | 0
CCOC(=O)c1[nH]cnc1C(=O)NC(C)C | 0 | 35.5µM | 0 | 0 | ? | 0
NC(=O)c1ccccc1NC(=O)CS(=O)(=O)Cc1ccccc1 | 0 | 0[11.4 µM] | 0 | 0 | 0 | 24µM
CCOC(=O)c1c(-c2cccs2)csc1NC(=O)CC(C)C | 0 | 0 | 0 | 0 | 0[12.7 µM] | 0
CC(=O)C1=C(O)C(=O)N(Cc2ccco2)C1c1ccc(F)cc1 (stereo not drawn) | 0 | 0 | 0 | 0 | ? | 0
CCNC(=O)C1CCCN(Cc2ccc(OCc3ccccc3)cc2)CC1 (stereo not drawn) | - | - | - | - | - | 0
Cc1ccc(C2/C(=C(/O)c3ccc4c(c3)CC(C)O4)C(=O)C(=O)N2CCCn2ccnc2)cc1 (stereo not drawn) | 0 | 0 | ? | 0 | 44.7µM | 0
Cc1ccccc1-n1c(=O)n(Cc2ccccc2)c(=O)c2[nH]cnc21 | 0 | 0 | 0 | 0 | 0 | 0
CC(C)c1ccccc1NC(=S)N1CCN(Cc2ccc3c(c2)OCO3)CC1 | 0 | 0 | ? | 0 | 0 | 0
CC(c1ccco1)N(C(=O)c1ccccc1NS(=O)(=O)c1ccc(Cl)cc1)c1ccccn1 (stereo not drawn) | 0 | 0 | 0 | 0 | ? | 0
Cc1cc2cc(CNC(=O)CCC(=O)O)ccc2n1C | 0 | 0 | ? | 0 | 17.8µM | 0
Cc1cccc(C)c1NC(=O)CNC(=O)Cn1nc(C)c(C)c(C#N)c1=O | 0 | 0 | 0 | 0 | ? | 0
NCCCC[C@H]1CNC(=O)C(=O)N1CCC12CC3CC(CC(C3)C1)C2 | 0 | 0 | 0 | 0 | 0[12.7 µM] | 0
C=CCOc1cccc(C2C(C(=O)c3ccc(C)o3)=C(O)C(=O)N2CCN(C)C)c1 (stereo not drawn) | 0 | ? | 0 | 0 | 44.7µM | 0
CCOC(=O)c1c(NC(=O)c2cc(-c3ccc(OC)c(OC)c3)on2)sc(C)c1C | 0 | 0 | 0 | 0 | 0 | -
COc1ccc(NC(=O)C2CCN(c3cc(C)nc4c(-c5ccc(Cl)cc5)c(C)nn34)CC2)cc1 | 0 | 0 | 0 | 0 | 0 | -
CCOc1ccc(NC(=O)CSc2oc(-c3ccco3)nc2S(=O)(=O)c2ccccc2)cc1 | 0 | 0 | 0 | 0 | 0 | -
CCOC(=O)C1CCN(C(=O)C2CCCN(c3ncnc4c3nc3n4CCCCC3)C2)CC1 (stereo not drawn) | 0 | 0 | 0 | 0 | 0 | 0
SMILES | VDR inh | JMJD2A Tudor inh | BAZ2B inh | HP1b chromo inh | G9a block | PLK1 PBD inh
O=C(NCc1nnc(-c2cc3ccccc3[nH]2)o1)c1ccccc1 | - | 0 | - | - | - | -
CN(C)c1ccc(SC#N)cc1 | 0 | 0 | 0 | 0 | 50µM | ?
COc1cc(/C=C(\C#N)C(=O)Nc2cccnc2)ccc1OC(C)C | ? | 0 | 0 | 0 | 0 | 0
Cc1cccc(NC(=S)c2nc3ccccc3s2)c1 | 0 | 50µM | 8.9µM | 28µM | - | 0
COc1ccc(Nc2cc(C)c3c(O)cccc3n2)cc1 | ? | 0[11.4 µM] | 45µM | 0 | - | 27µM
CCn1c(C)nc2cc(C(=O)N/N=C/c3cccc(OC)c3O)ccc21 | 0 | ? | 0 | 0 | 79µM | 0
NC(=O)C(c1ccc(Cl)cc1Cl)c1ncc(C(F)(F)F)cc1Cl (stereo not drawn) | 0 | 0 | 0 | 0 | 0 | 0
O=C(O)/C=C/C(=O)Nc1ccc(OC(F)(F)Cl)cc1 | 0 | 0 | 0 | 0 | 44.7µM | 0
CC(=O)c1ccc2cccc3c2c1N=CN3C | 0 | 0 | 0 | 0 | 44.7µM | 0
COc1cccc(C(=O)N2CCN(C3CCCCC3)CC2)c1 | 0 | 11µM | ? | 0 | - | 0
C/C(=N\NC(=O)c1csc(C)c1C)c1ccc(Cl)s1 | 0 | 0[11.4 µM] | 0 | 0 | ? | 24µM
O=C(Nc1ccccc1-c1ccccc1)c1ccccc1 | 0 | 0 | 0 | 0 | - | 0
CCN(CC)S(=O)(=O)c1ccc(C)c(NC(=S)N2CCN(c3ccccn3)CC2)c1 | 0 | 0 | 0 | 0 | 32µM | 30µM
COc1ccc(/C=C2\SC(=S)N(CCC(=O)NC3CCCC3)C2=O)cc1OC | 0 | 0 | 0 | 0 | 0 | 0
C/C(CCN1CCCCc2nc(C)c(C)cc21)=N\O[C@H](C)c1cn([C@H](CO)Cc2ccccc2)nn1 | - | - | 0 | - | 56µM | -
O=C(c1ccc([N+](=O)[O-])s1)N1CCN(c2ccccn2)CC1 | 0 | ? | 0 | 0 | 0 | 0
CC1(C)OC2CC3C4CC(F)C5=CC(=O)C=CC5(C)C4C(O)CC3(C)[C@]2(C(=O)CO)O1 (stereo partly drawn) | 0 | - | - | - | 0[2.33 µM] | -
CC(=O)c1c(N2CCOCC2)nc(=O)n(-c2ccccc2)c1C | 0 | 0 | 0 | 0 | 45µM | 0
C[C@@H]1NC(=O)c2cc([N+](=O)[O-])cc(I)c2OCC[C@@H](C(=O)NC(CC(=O)O)C(N)=O)NC(=O)[C@H](CC(N)=O)NC1=O (stereo partly drawn) | 0 | ? | ? | 0 | 25µM | 0
N#Cc1ccc(/C=C/C(=O)c2ccc3c(c2)OCO3)cc1 | ? | 0 | 0 | 0 | 0 | 0
NC(=O)CN1CCN(c2nc(-c3ccc(F)cc3)cs2)CC1 | 0 | 0[11.4 µM] | 0 | 0 | 0 | 29.9µM
CCCCc1ccc(C(=O)Nc2ccc3nc(N(CC)CC)cc(C)c3c2)cc1 | 0 | 0 | 0 | 0 | 0 | -
O=C(Nc1ccc(-c2nc3ccccc3[nH]2)cc1)c1ccccc1NS(=O)(=O)c1ccc(F)cc1 | 0 | 0 | 0 | 0 | 0 | 26.7µM
COc1cccc2sc(Nc3nc(-c4ccccn4)cs3)nc12 | - | - | 50.1µM | - | 0 | -
CN(C)c1ccc(-c2cncnc2Nc2ccc(F)cc2)cc1 | 45µM | - | - | - | 0[0.501 µM] | -
Cc1ccc(/C(O)=C2/C(=O)C(=O)N(c3ccccn3)C2c2ccc(F)cc2)cc1 (stereo not drawn) | 0 | 0 | 0 | 0 | 39.8µM | 0
